Assay results reported in PubChem BioAssay (EPA / NIEHS).
Several values for one entry are separate records, joined by “and”; a condition that tells them apart may be missing. Equal entries are not always repeated. Inconclusive results are not listed. More than one record can exist for a structure, and the calls need not agree. Activity calls are given as the source filed them. How the source made its calls, unless noted: active means hit-call score of the fitted dose curve at least 0.9, where 1 is the maximum; inactive means score below 0.9.

Columns and labels:
[1] = biological target: human RAR-related Orphan Receptor beta (RORb), RORB (gene 6096) (UniProt Q92753); experiment: ATG_RORb_TRANS: Attagene TRANS-FACTORIAL HepG2 Assay for human RAR-related Orphan Receptor beta (RORb) (AID 2283010; active means hit-call score of the fitted dose curve at least 0.9, where 1 is the maximum)
Sequence of human RAR-related Orphan Receptor beta (RORb), RORB (gene 6096) (Q92753 whole entry, looked up, the tested form may be a part): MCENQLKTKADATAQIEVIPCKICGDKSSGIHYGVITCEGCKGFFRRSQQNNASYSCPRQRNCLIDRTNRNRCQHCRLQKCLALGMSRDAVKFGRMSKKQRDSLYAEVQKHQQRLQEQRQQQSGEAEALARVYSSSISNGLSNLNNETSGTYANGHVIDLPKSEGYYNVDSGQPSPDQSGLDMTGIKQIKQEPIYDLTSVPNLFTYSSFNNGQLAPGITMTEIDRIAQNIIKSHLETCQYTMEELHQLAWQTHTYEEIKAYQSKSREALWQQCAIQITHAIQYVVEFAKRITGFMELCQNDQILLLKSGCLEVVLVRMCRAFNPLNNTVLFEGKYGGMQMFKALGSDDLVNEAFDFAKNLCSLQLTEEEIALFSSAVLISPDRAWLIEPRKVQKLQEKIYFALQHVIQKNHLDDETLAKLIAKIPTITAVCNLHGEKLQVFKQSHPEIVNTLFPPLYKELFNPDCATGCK
Summary of the method: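 HepG2, transient MRTU transfection (GAL4-UAS reporters, exogenous NR-Gal4 chimeras); 24 h compound exposure; total RNA → RT-PCR → 6-FAM primer extension → HpaI digest → CE fluorescence. Positive direction vs DMSO baseline.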

[2] = biological target: human RAR-related Orphan Receptor gamma (RORg), RORC (gene 6097) (UniProt P51449); experiment: ATG_RORg_TRANS: Attagene TRANS-FACTORIAL HepG2 Assay for human RAR-related Orphan Receptor gamma (RORg) (AID 2283011; active means hit-call score of the fitted dose curve at least 0.9, where 1 is the maximum)
Sequence of human RAR-related Orphan Receptor gamma (RORg), RORC (gene 6097) (P51449 whole entry, looked up, the tested form may be a part): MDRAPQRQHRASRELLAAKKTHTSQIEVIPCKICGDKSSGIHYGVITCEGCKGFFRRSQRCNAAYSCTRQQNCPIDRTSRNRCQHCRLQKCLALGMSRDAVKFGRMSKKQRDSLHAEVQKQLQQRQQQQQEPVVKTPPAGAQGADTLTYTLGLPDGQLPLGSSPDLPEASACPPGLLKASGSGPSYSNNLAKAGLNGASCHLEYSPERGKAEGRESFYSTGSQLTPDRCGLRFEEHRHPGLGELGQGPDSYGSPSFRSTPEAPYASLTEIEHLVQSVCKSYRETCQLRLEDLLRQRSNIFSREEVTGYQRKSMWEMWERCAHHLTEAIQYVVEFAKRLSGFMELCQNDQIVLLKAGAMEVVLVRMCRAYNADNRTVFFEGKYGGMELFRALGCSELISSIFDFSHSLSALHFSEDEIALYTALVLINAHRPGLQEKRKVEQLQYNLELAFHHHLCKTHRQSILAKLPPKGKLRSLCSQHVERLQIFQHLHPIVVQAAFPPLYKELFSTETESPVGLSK
Summary of the method: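 Activity is scored as increase in GAL4-UAS reporter mRNA over DMSO, detected by fluorescent RT-PCR and capillary electrophoresis in HepG2 cells transiently expressing a RORg-Gal4 chimera, 24 h after dosing.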

[3] = biological target: human Retinoid X Receptor beta (RXRb), RXRB (gene 6257) (UniProt P28702); experiment: ATG_RXRb_TRANS: Attagene TRANS-FACTORIAL HepG2 Assay for human Retinoid X Receptor beta (RXRb) (AID 2283013; active means hit-call score of the fitted dose curve at least 0.9, where 1 is the maximum)
Sequence of human Retinoid X Receptor beta (RXRb), RXRB (gene 6257) (P28702 whole entry, looked up, the tested form may be a part): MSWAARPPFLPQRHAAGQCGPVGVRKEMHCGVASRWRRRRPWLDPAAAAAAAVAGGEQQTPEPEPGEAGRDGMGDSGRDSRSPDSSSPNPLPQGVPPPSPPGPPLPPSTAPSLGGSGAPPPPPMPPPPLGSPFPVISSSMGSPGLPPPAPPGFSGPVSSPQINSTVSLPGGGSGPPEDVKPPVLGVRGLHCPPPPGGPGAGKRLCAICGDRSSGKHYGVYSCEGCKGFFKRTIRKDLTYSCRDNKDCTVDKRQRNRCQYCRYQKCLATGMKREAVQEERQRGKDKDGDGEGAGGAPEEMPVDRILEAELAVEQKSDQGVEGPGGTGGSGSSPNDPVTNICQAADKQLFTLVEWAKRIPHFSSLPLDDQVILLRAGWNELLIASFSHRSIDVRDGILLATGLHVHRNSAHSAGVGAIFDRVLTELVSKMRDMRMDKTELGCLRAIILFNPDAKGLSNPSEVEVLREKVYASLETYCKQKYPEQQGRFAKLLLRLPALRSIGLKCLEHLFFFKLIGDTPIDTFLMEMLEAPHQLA
Summary of the method: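 Read-out: reporter mRNA induction via RT-PCR plus capillary electrophoresis fluorescence, analysed as signal increase relative to DMSO. Cells were human HepG2, transiently transfected with GAL4-UAS reporter constructs and chimeric receptor-Gal4 fusions, dosed for 24 h.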

[4] = read-out: E-selectin (Homo sapiens) (UniProt P16581); experiment: BSK_3C_Eselectin: BioMAP Diversity Plus: 3C Assay for Eselectin Biomarker Activity (AID 2283015); settings: primary human endothelial cells (HUVEC); actives raise or lower the signal
Summary of the method: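 Human vascular endothelium from umbilical vein is exposed to test chemicals for 24 h. E-selectin levels are read by ELISA and compared with DMSO controls.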

[5] = read-out: Interleukin-1 alpha (IL1a), IL1A (gene 3552); experiment: BSK_BE3C_IL1a: BioMAP Diversity Plus: BE3C Assay for Interleukin-1 alpha (IL1a) Biomarker Activity (AID 2283016); settings: primary human bronchial epithelial cells; actives raise or lower the signal
Summary of the method: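 ELISA read-out of IL-1a from human lung bronchial epithelial primary cells, 24 h post-dose. Gain or loss of signal fitted relative to DMSO negative control.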

[6] = read-out: Monocyte Chemoattractant Protein-1 (MCP1), CCL2 (gene 6347); experiment: BSK_3C_MCP1: BioMAP Diversity Plus: 3C Assay for Monocyte Chemoattractant Protein-1 (MCP1) Biomarker Activity (AID 2283017); settings: primary human endothelial cells (HUVEC); actives raise or lower the signal
Summary of the method: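 Endothelial cells from human umbilical vein are dosed with chemical, cultured 24 h, then assayed for MCP-1 by ELISA; both increases and decreases are modelled against DMSO controls.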

[7] = read-out: Monocyte Chemoattractant Protein-1 (MCP1), CCL2 (gene 6347); experiment: BSK_4H_MCP1: BioMAP Diversity Plus: 4H Assay for Monocyte Chemoattractant Protein-1 (MCP1) Biomarker Activity (AID 2283018); settings: primary human endothelial cells (HUVEC); actives raise or lower the signal
Summary of the method: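 HUVEC primary cells, 24 h post-dose, MCP-1 by ELISA. Gain or loss of signal fitted bidirectionally vs DMSO baseline. Cytotoxicity: SRB stain (0.1% after 10% TCA fixation), read 560 nm, parallel cultures.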

[8] = read-out: Human Leukocyte Antigen - DR isotype (HLADR), HLA-DRA (gene 3122); experiment: BSK_3C_HLADR: BioMAP Diversity Plus: 3C Assay for Human Leukocyte Antigen - DR isotype (HLADR) Biomarker Activity (AID 2283019); settings: primary human endothelial cells (HUVEC); actives raise or lower the signal
Summary of the method: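 Endothelial cells from human umbilical vein are treated with test chemical; after 24 h, HLA-DR levels are measured by ELISA. Data are fitted in both directions using DMSO as the baseline.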

[9] = read-out: Interleukin-8 (IL8), CXCL8 (gene 3576); experiment: BSK_3C_IL8: BioMAP Diversity Plus: 3C Assay for Interleukin-8 (IL8) Biomarker Activity (AID 2283020); settings: primary human endothelial cells (HUVEC); actives raise or lower the signal
Summary of the method: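 HUVEC, 3C stimulation; 24 h compound exposure; IL-8 read by ELISA; gain or loss of signal fitted relative to DMSO control.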

[10] = read-out: Monokine induced gamma interferon (MIG), CXCL9 (gene 4283); experiment: BSK_3C_MIG: BioMAP Diversity Plus: 3C Assay for Monokine induced gamma interferon (MIG) Biomarker Activity (AID 2283021); settings: primary human endothelial cells (HUVEC); actives raise or lower the signal;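 on AC50: MIG protein level measured by immunoassay in the treated endothelial cultures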
Summary of the method: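 HUVEC, 3C system; 24 h chemical exposure; MIG by ELISA; bidirectional fit vs DMSO baseline.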

[11] = biological target: human Vitamin D Receptor (VDR), VDR (gene 7421) (UniProt P11473); experiment: ATG_VDR_TRANS: Attagene TRANS-FACTORIAL HepG2 Assay for human Vitamin D Receptor (VDR) (AID 2283022; active means hit-call score of the fitted dose curve at least 0.9, where 1 is the maximum)
Sequence of human Vitamin D Receptor (VDR), VDR (gene 7421) (P11473 whole entry, looked up, the tested form may be a part): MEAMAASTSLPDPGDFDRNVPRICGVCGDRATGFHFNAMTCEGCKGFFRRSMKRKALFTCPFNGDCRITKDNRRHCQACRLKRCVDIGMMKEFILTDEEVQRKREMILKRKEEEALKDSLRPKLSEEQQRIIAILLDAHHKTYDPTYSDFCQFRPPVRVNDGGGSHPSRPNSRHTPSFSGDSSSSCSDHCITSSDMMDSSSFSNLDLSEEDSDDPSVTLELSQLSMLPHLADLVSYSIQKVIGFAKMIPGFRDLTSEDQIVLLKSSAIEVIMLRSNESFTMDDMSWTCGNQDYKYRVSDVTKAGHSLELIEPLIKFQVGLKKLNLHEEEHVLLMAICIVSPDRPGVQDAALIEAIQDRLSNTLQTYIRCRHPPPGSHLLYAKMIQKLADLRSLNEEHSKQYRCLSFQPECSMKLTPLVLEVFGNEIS
Summary of the method: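 Fluorescence of labelled reporter cDNA fragments, resolved by capillary electrophoresis, gives mRNA induction after 24 h treatment of HepG2 cells carrying transfected Gal4-fusion reporter units. Activity is fitted in the positive direction with DMSO as baseline.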

[12] = read-out: Matrix Metallopeptidase 1 (MMP1), MMP1 (gene 4312); experiment: BSK_BE3C_MMP1: BioMAP Diversity Plus: BE3C Assay for Matrix Metallopeptidase 1 (MMP1) Biomarker Activity (AID 2283024); settings: primary human bronchial epithelial cells; actives raise or lower the signal
Summary of the method: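 ELISA read-out of MMP1 in human lung bronchial epithelial primary cultures, 24 h post-dose; bidirectional curve fit vs DMSO baseline, gain or loss of signal scored.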

[13] = BSK_3C_Vis: BioMAP Diversity Plus: 3C Assay for Morphology Visualization (AID 2283025); settings: primary human endothelial cells (HUVEC);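 further: fitted both ways so gain or loss versus DMSO counts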;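 on AC50: light microscopy image of cell morphology used as background control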
Summary of the method: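 HUVEC, 3C system; light microscopy of morphology at 24 h post-dose. Bidirectional fit vs DMSO baseline. Secondary readout, background-control function.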

[14] = read-out: Pselectin, SELP (gene 6403); experiment: BSK_4H_Pselectin: BioMAP Diversity Plus: 4H Assay for Pselectin Biomarker Activity (AID 2283026); settings: primary human endothelial cells (HUVEC); actives raise or lower the signal
Summary of the method: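 HUVEC, 24 h chemical exposure; P-selectin read by ELISA. Bidirectional curve fit vs DMSO baseline; gain or loss of signal scored.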

[15] = BSK_4H_SRB: Viability Assessment in the BioMAP Diversity Plus: 4H Assay (AID 2283027); settings: primary human endothelial cells (HUVEC);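 further: cells exposed to compound for 24 h before staining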;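 on AC50: curves fitted both ways versus DMSO so AC50 may be loss or gain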
Summary of the method: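 Cytotoxicity readout: sulforhodamine B (0.1%) staining of total protein after 10% TCA fixation, measured at 560 nm in human umbilical vein endothelium at 24 h. DMSO set the baseline; fitting was bidirectional.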

[16] = BSK_BE3C_SRB: Viability Assessment in the BioMAP Diversity Plus: BE3C Assay (AID 2283028); settings: primary human bronchial epithelial cells;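 on AC50: fitted both ways so AC50 may mark signal gain or loss versus DMSO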
Summary of the method: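 Overt cytotoxicity was assessed as total protein in confluent human primary bronchial epithelial cultures 24 h after chemical addition, using 0.1% sulforhodamine B staining read at 560 nm.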

[17] = read-out: Thrombomodulin, THBD (gene 7056); experiment: BSK_3C_Thrombomodulin: BioMAP Diversity Plus: 3C Assay for Thrombomodulin Biomarker Activity (AID 2283029); settings: primary human endothelial cells (HUVEC); actives raise or lower the signal
Summary of the method: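 HUVEC, 3C conditions; compound 24 h; thrombomodulin by ELISA; bidirectional curve fit vs DMSO baseline; parallel SRB total-protein staining for cytotoxicity.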

[18] = read-out: Urokinase-type plasminogen activator receptor (uPAR), PLAUR (gene 5329); experiment: BSK_4H_uPAR: BioMAP Diversity Plus: 4H Assay for Urokinase-type plasminogen activator receptor (uPAR) Biomarker Activity (AID 2283030); settings: primary human endothelial cells (HUVEC); actives raise or lower the signal
Summary of the method: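 Chemicals are dosed onto human vascular endothelial primary cells (umbilical vein). After 24 h, uPAR is read by ELISA. Gain or loss of signal is fitted relative to DMSO.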

[19] = biological target: Retinoic acid receptor RXR-alpha (Homo sapiens) (UniProt P19793); experiment: ATG_RXRa_TRANS: Attagene TRANS-FACTORIAL HepG2 Assay for human Retinoid X Receptor alpha (RXRa) (AID 2283012; active means hit-call score of the fitted dose curve at least 0.9, where 1 is the maximum)
Sequence of Retinoic acid receptor RXR-alpha (Homo sapiens) (P19793 whole entry, looked up, the tested form may be a part): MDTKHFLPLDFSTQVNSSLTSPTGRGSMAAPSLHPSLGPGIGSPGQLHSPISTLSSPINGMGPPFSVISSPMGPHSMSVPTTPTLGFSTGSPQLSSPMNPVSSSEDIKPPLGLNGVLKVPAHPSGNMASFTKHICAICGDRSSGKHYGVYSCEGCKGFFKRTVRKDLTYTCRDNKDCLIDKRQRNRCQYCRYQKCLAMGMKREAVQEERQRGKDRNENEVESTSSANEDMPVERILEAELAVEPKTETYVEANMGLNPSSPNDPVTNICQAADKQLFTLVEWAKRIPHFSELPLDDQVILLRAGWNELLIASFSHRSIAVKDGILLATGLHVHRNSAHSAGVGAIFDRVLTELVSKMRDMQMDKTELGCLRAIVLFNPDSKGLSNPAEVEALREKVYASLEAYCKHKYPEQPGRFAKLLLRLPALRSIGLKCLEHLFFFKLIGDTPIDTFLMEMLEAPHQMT
Summary of the method: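 Read-out: fluorescent reporter-transcript fragments quantified by capillary electrophoresis after RT-PCR. Transiently transfected HepG2 cells carrying GAL4-UAS reporters and NR-GAL4 chimeras were exposed to chemical for 24 h; activity scored as increase over DMSO.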

[20] = BSK_3C_SRB: Viability Assessment in the BioMAP Diversity Plus: 3C Assay (AID 2283023); settings: primary human endothelial cells (HUVEC);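 further: cells read 24 h after compound dosing; fitted both ways against DMSO so a hit may be signal rise or drop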
Summary of the method: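 Cells were dosed with chemical, cultured 24 h, fixed with 10% TCA, stained with 0.1% SRB and read at 560 nm. Human umbilical vein endothelium was used; DMSO served as negative control and baseline.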

Measured: AC50

Sequence of E-selectin (Homo sapiens) (P16581 whole entry, looked up): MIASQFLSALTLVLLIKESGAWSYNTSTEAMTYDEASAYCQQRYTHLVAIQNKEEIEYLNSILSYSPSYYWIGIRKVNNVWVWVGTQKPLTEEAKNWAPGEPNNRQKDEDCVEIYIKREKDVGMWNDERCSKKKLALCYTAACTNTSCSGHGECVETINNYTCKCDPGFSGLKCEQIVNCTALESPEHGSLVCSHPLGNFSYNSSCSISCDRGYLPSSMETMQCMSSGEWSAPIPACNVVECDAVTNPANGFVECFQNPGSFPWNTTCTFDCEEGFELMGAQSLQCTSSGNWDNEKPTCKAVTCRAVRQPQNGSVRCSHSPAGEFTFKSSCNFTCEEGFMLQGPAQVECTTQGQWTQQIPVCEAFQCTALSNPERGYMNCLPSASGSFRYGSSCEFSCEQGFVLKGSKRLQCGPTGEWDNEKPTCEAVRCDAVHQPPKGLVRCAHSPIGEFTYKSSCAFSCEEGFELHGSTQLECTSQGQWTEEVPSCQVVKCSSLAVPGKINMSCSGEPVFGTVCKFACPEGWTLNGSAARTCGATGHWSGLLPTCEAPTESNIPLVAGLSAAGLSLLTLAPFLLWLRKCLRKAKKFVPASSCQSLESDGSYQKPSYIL

CN(C)NC(=O)CCC(=O)O
not listed: [19] | [20]
inactive: all other assays above

CCCCOC(=O)[C@@H](C)Oc1ccc(Oc2ccc(C#N)cc2F)cc1
not listed: [3] | [9] | [11] | [20]
inactive: all other assays above

CCCSP(=O)(OCC)Oc1ccc(Br)cc1Cl (configuration not stated)
active: [7] 28.9 µM | [14] 32.3 µM | [15] 22.8 µM | [16] 15.4 µM
not listed: [3] | [9] | [19] | [20]
inactive: all other assays above

CC[C@H](C)[C@H]1O[C@]2(C=C[C@@H]1C)C[C@@H]1C[C@@H](C/C=C(\C)[C@@H](O[C@H]3C[C@H](OC)[C@@H](O[C@H]4C[C@H](OC)[C@@H](NC)[C@H](C)O4)[C@H](C)O3)[C@@H](C)/C=C/C=C3\CO[C@@H]4[C@H](O)C(C)=C[C@@H](C(=O)O1)[C@]34O)O2
active: [4] 8.63 µM | [5] 7.71 µM | [6] 3.66 µM | [7] 2.88 µM | [8] 3.38 µM | [9] 6.22 µM | [10] 9.14 µM | [12] 11.9 µM | [13] 1.61 µM | [14] 1.77 µM | [15] 5.17 µM | [16] 2.87 µM | [17] 1.88 µM | [18] 1.73 µM
inactive: [1] | [2] | [19] | [11]

COP(=O)(OC)C(O)C(Cl)(Cl)Cl (configuration not stated)
active: [13] 9.8 µM
not listed: [9] | [20]
inactive: all other assays above

CCCCOC(=O)c1ccccc1C(=O)O
active: [13] 0.28 µM
not listed: [11]
inactive: all other assays above

O=[N+]([O-])c1cc(C(F)(F)F)c(Cl)c([N+](=O)[O-])c1Nc1ncc(C(F)(F)F)cc1Cl
active: [4] 1.47 µM and 3.24 µM | [5] 1.95 µM and 6.28 µM | [6] 3.5 µM and 4.23 µM | [7] 738 nM and 3.46 µM | [8] 919 nM and 1.74 µM | [10] 3.73 µM and 5.09 µM | [20] 1.49 µM | [12] 3.93 µM | [13] 1.5 µM and 2.12 µM | [14] 1.18 µM and 2.13 µM | [15] 1 µM and 2.39 µM | [16] 1.79 µM and 4.1 µM | [17] 774 nM and 2.49 µM | [18] 1.4 µM and 2.25 µM
inactive: [1] | [2] | [19] | [3] | [11] | [20]

CCCOc1nn(C(=O)NS(=O)(=O)c2ccccc2C(=O)OC)c(=O)n1C
not listed: [2] | [3] | [9] | [11] | [20]
inactive: all other assays above

CNC(=O)Oc1cccc2c1OC(C)(C)O2
active: [4] 27.3 µM | [8] 28.6 µM | [14] 16.7 µM
not listed: [2] | [19] | [20]
inactive: all other assays above

CCC(=NOC/C=C/Cl)C1=C(O)CC(C2CCOCC2)CC1=O (configuration not stated)
not listed: [9] | [11] | [20]
inactive: all other assays above

Cc1cc(C2CC2)nc(Nc2ccccc2)n1
active: [3] 75.3 µM | [6] 32.1 µM | [7] 17.8 µM | [8] 15.2 µM | [13] 37.5 µM | [17] 33.7 µM
not listed: [1] | [20]
inactive: all other assays above

CN(C)[C@@H]1C(=O)C(C(N)=O)=C(O)[C@@]2(O)C(=O)C3=C(O)c4c(O)cccc4[C@@](C)(O)[C@H]3[C@H](O)[C@@H]12
inactive: [1] | [19] | [3] | [4] | [5] | [6] | [7] | [8] | [9] | [10] | [20] | [12] | [13] | [14] | [15] | [16] | [17] | [18]
active: [12] 15.8 µM

Nc1nc(N)nc(NC2CC2)n1
not listed: [2] | [11]
inactive: all other assays above

CCOP(=S)(Oc1cnc(C(C)(C)C)nc1)OC(C)C (configuration not stated)
active: [4] 31.2 µM | [6] 38 µM | [7] 33.4 µM | [8] 31.3 µM | [10] 34.2 µM | [20] 35.5 µM | [13] 39.8 µM | [14] 32 µM | [15] 34.1 µM
inactive: [1] | [19] | [3] | [5] | [11] | [12] | [16] | [17] | [18]
